Screens as filed in PubChem.
Only some compounds are listed: those with a hit (about 11% of all), similar ones and a draw of the others.
PNC inhibitor = inhibitors of perinucleolar compartment assembly; PC3M PTB-GFP, PNC prevalence imaging, 16 h; stronger effect = lower value; activity change (PNC), negative = inhibition, % at 10 µM; hit rate 3.1% among 140,000;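 active = readout at or below -70, meaning at least 70% loss of cells showing the perinucleolar compartment, a nuclear body marking cancer cells; inconclusive = readout between -30 and a set limit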
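Read-out is percentage of cells bearing a perinucleolar compartment, from automated 20x imaging of fixed, Hoechst-stained PC3M PTB-GFP cells. Cells were seeded 4 h, then exposed 16 h to compound (23 nl of library stock) in duplicate plates.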
ALDH1A1 inh = inhibitors of human aldehyde dehydrogenase 1A1; P00352; Purified ALDH1A1, NADH fluorescence, propionaldehyde substrate; Potency, µM (doses to about 75.3 µM), hits mostly inhibitors; hit rate 7.3% among 220,000; AID 1030
Target sequence (P00352 whole entry, looked up): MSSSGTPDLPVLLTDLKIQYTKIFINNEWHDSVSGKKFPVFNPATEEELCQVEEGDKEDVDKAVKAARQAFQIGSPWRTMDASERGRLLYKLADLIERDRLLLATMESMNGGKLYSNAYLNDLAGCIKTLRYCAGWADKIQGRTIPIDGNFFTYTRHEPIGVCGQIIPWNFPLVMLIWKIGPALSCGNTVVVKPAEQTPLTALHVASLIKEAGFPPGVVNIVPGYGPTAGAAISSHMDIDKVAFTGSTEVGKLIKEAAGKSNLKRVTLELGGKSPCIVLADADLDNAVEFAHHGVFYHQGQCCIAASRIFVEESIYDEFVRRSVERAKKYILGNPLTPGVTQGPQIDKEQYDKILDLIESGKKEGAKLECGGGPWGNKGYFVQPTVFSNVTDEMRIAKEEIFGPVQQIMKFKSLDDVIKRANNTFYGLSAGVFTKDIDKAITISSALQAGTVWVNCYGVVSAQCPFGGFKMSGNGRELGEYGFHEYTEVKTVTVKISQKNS
JMJD2E inh = inhibitors of human JMJD2E histone demethylase. B2RXH2. hit rate 1.6% among 230,000. JMJD2E catalytic domain, FDH-coupled NADH fluorescence (FDH is formaldehyde dehydrogenase). Potency, µM (top dose mostly 57.1 µM), hits mostly inhibitors; also: nearly all actives have a fitted effect of over 50% in size
HPGD block = blocks human HPGD enzyme activity | purified HPGD, NADH fluorescence kinetic, PGE2 substrate | hit rate 4.3% among 150,000 | P15428 | Potency, µM, hits mostly inhibitors
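NADH formation kinetics: reaction with 30 uM PGE2 and 1 mM NAD+ (final), 20 nM enzyme, Tris-HCl pH 8 with Tween 20, after 15 min compound preincubation at room temperature. Fluorescence change, last versus first of five reads.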
Large screens that a line does not name were inactive. Unless noted, calls follow the shape of the dose curve; as a rule, active = well fitted inhibition curve with a large enough effect (not every such curve was filed as active); inconclusive = small, poorly fitted or top-dose-only effect, or another doubt; inactive = no such curve, though single readings can be large or run the other way.

O=c1cc(CN2CCN(c3ccc(O)cc3)CC2)nc2scc(-c3ccccc3)n12	ALDH1A1 inh 14µM, JMJD2E inh inconclusive (no result: PNC inhibitor, HPGD block)
CCCC(=O)Nc1ccc2nc(SCC(=O)N3CCCC3)sc2c1	JMJD2E inh inconclusive (no result: PNC inhibitor, HPGD block)
COc1ccc(CCNC(=O)c2cc(=O)[nH]c3ccc(Br)cc23)cc1OC	PNC inhibitor -113
S=C(NC1CC1)N1CCN(c2ccc(Cl)cc2)CC1	none (no result: PNC inhibitor, HPGD block)
COc1ccccc1N1C(=O)CC(N(O)c2ccccc2)C1=O (centres undefined)	none (no result: PNC inhibitor, HPGD block)
CCCCCCn1nc(C(=O)OCC(=O)NC2CCS(=O)(=O)C2)c2ccccc2c1=O (centres undefined)	ALDH1A1 inh inconclusive (no result: PNC inhibitor, HPGD block)
O=C(CSc1nnc(-c2ccccc2)n1-c1ccc(Cl)cc1)NNC(=S)Nc1ccccc1	ALDH1A1 inh 16µM
O=C(COC(=O)c1cnccn1)c1cccc([N+](=O)[O-])c1	none (no result: PNC inhibitor, ALDH1A1 inh, HPGD block)
CCOc1ncccc1C(=O)OCC(=O)c1ccc(Cl)s1	ALDH1A1 inh inconclusive, HPGD block 20µM
COC(=O)c1ccc(CN(C(C)=O)c2ccccc2)o1	ALDH1A1 inh 20µM
S=C(Nc1ccccc1)NC1CCN(Cc2ccccc2)CC1	ALDH1A1 inh 14µM (no result: PNC inhibitor, HPGD block)
CC1=C(C(=O)Nc2ccccn2)C(c2ccccc2Cl)NC(=S)N1 (centres undefined)	ALDH1A1 inh 2.5µM (no result: PNC inhibitor, HPGD block)
CC(C)(C)N(NC(=O)OCc1ccccc1)C(=O)c1ccccc1	PNC inhibitor -80
O=C(N/N=C/c1cc([N+](=O)[O-])ccc1O)Nc1ccccc1	JMJD2E inh 28µM (no result: PNC inhibitor, HPGD block)
CN(C)S(=O)(=O)Nc1ccc2c(c1)OCO2	HPGD block inconclusive
CCOC(=O)c1oc2c(O)c(O)ccc2c(=O)c1-c1nncn1-c1ccccc1	JMJD2E inh 7.9µM
CC1=CC(=C2C(=O)c3ccccc3C2=O)C=C(C)O1	ALDH1A1 inh inconclusive
COc1cc(C=O)c([N+](=O)[O-])cc1OC	ALDH1A1 inh 11µM (no result: PNC inhibitor)
CCCCNC(=S)N/N=C1\C(=O)c2cccc3cccc1c23	ALDH1A1 inh 13µM
CCCC(OC(=O)CN1C(=O)COc2ccccc21)C(=O)NC1CCCC1 (centres undefined)	HPGD block 28µM
CC1(C)Cc2nc3sc4c(SCC(=O)NCc5ccco5)ncnc4c3cc2CO1	PNC inhibitor inconclusive, ALDH1A1 inh 8.91µM, JMJD2E inh inconclusive, HPGD block 14.1µM
Cc1cc2c3c(cccc3n1)C(=O)c1ccccc1-2	none (no result: PNC inhibitor)
Cc1cc(=O)[nH]c(SCC(=O)Nc2ccc(S(N)(=O)=O)cc2)n1	ALDH1A1 inh inconclusive (no result: PNC inhibitor, HPGD block)
O=C(CSc1nc2ccccc2c(=O)[nH]1)c1ccc(O)c(O)c1	PNC inhibitor inconclusive, ALDH1A1 inh inconclusive, JMJD2E inh 25µM, HPGD block 16µM
COC(=O)N[C@H](c1ccccc1)C(C(C)=O)C(=O)OC (some centres undefined)	none (no result: PNC inhibitor)
c1ccc(-n2c(SCc3ccncc3)nnc2-c2ccco2)cc1	ALDH1A1 inh 10µM, JMJD2E inh inconclusive
COC(=O)C(CC(=O)c1cccc(OC)c1)c1ccc(F)cc1 (centres undefined)	none (no result: PNC inhibitor, HPGD block)
COC(=O)/C=C\CCc1coc(/C=C\CNC(=O)OC)n1	none (no result: PNC inhibitor, JMJD2E inh, HPGD block)
Oc1cc2c(cc1O)[C@H](c1ccccc1)CNCC2	JMJD2E inh 14.1µM, HPGD block 28.2µM (no result: PNC inhibitor)
O=C(CCn1c(=O)c2ccccc2n(Cc2cccc([N+](=O)[O-])c2)c1=O)N1CCc2ccccc2C1	ALDH1A1 inh inconclusive, HPGD block 16µM
CN(c1cccc(NC(=O)CN(c2ccc(Cl)c(Cl)c2)S(=O)(=O)c2ccccc2)c1)S(C)(=O)=O	PNC inhibitor -100.0
COc1cc(N)c(Cl)cc1C(=O)N[C@H]1CCN(CCCOc2ccc(F)cc2)C[C@@H]1OC	none (no result: PNC inhibitor)
O=C(c1ccc(Cl)cc1)C1CCCN(Cc2ccc(Oc3ncccn3)cc2)C1 (centres undefined)	ALDH1A1 inh 28.2µM (no result: PNC inhibitor, HPGD block)
CC1CCc2nc(NC(=O)c3ccco3)sc2C1 (centres undefined)	ALDH1A1 inh inconclusive
Cc1cc(C)c(S(=O)(=O)OC[C@H]2C=CC[C@@H](CCC[C@H]3O[C@H](C(=O)OC(C)C)CC[C@@H]3C)O2)c(C)c1	none (no result: PNC inhibitor)
COc1ccc(NC(=O)C2(c3ccc(NC(=O)c4ccc(OC)cc4)cc3)CCCC2)cc1	ALDH1A1 inh inconclusive, JMJD2E inh inconclusive (no result: HPGD block)
CCOC(=O)COc1ccc(S(=O)(=O)NCCC2=CCCCC2)cc1	PNC inhibitor inconclusive, ALDH1A1 inh 32µM
O=C(O)CC12CSc3[nH]c(=O)sc3C1c1ccccc1OC2=O (centres undefined)	PNC inhibitor -83.6, ALDH1A1 inh inconclusive, HPGD block inconclusive
CN(C)CCNC(=O)c1ccc(Cl)s1	PNC inhibitor inconclusive
CSc1ccc(S(=O)(=O)NCc2ccc(Cl)cc2Cl)cc1	PNC inhibitor inconclusive, ALDH1A1 inh 25µM
COc1ccc(S(=O)(=O)NCc2ccco2)cc1-c1nnc2c3ccccc3c(C)nn12	HPGD block 5µM
Cn1c(SCc2nnc3n2CCCCC3)nc2ccccc21	HPGD block 25µM
Cc1cc(C)c2c(c1)/C(=c1/sc3n(c1=O)CN(c1ccccc1)CN=3)C(=O)N2	none (no result: PNC inhibitor, ALDH1A1 inh, HPGD block)
O=C1C2Sc3[nH]c(=O)sc3C(c3ccccc3)C2C(=O)N1c1ccccc1 (centres undefined)	ALDH1A1 inh inconclusive, JMJD2E inh inconclusive
CC(=O)c1ccc(N2CCN(C(=O)c3cc(-c4cccnc4)nc4ccc(Br)cc34)CC2)cc1	none (no result: PNC inhibitor, HPGD block)
COc1cc([N+](=O)[O-])cc(/C=N/NC(=O)Cn2cncn2)c1O	JMJD2E inh 14µM (no result: PNC inhibitor, ALDH1A1 inh, HPGD block)
Cc1oc(-c2cc3c(cc2Cl)OCO3)nc1CN1CCCC(C(=O)N2CCOCC2)C1 (centres undefined)	ALDH1A1 inh 1µM (no result: PNC inhibitor, HPGD block)
Cc1onc(-c2ccccc2)c1CNS(=O)(=O)c1ccccc1[N+](=O)[O-]	ALDH1A1 inh 13µM (no result: PNC inhibitor, HPGD block)
O=C(/C(=C/O)N=Nc1cccc(C(F)(F)F)c1)c1ccccc1	ALDH1A1 inh 7.5µM (no result: PNC inhibitor, HPGD block)
CCCCCCCCCCCCCCCCCCOC[C@H](COP(=O)([O-])OCC[N+](C)(C)C)OC(C)=O	none (no result: PNC inhibitor)
CCS(=O)(=O)Nc1cccc(C2=NN(S(=O)(=O)c3ccc(C)cc3)C(c3cccs3)C2)c1 (centres undefined)	ALDH1A1 inh 5µM
Cc1ccc(Nc2nnns2)cc1C	PNC inhibitor -82, ALDH1A1 inh 4µM, HPGD block 22µM
O=C(CCCc1nc(-c2ccccc2)no1)NCc1cccnc1	ALDH1A1 inh 14µM
CC1=NN(c2ccccc2)C(=O)C1N=Nc1ccc(N)cc1 (centres undefined)	ALDH1A1 inh inconclusive, JMJD2E inh 14µM
COc1cc(/C=C(\C#N)c2nc3ccccc3[nH]2)ccc1OC(=O)c1ccco1	ALDH1A1 inh inconclusive, JMJD2E inh inconclusive, HPGD block inconclusive
COc1cc(NC(=O)c2cccc(COCC(F)(F)C(F)F)c2)cc(OC)c1OC	PNC inhibitor -99.9
N#Cc1ccc(CN2CC3(CCN(C(=O)c4csnn4)CC3)C2)cc1	none (no result: PNC inhibitor, JMJD2E inh)
N#CCCn1c(=S)[nH]c2ccccc21	PNC inhibitor inconclusive, ALDH1A1 inh inconclusive, HPGD block 14.1µM
Cc1cc(Cl)ccc1NC(=O)CCC(=O)N/N=C/c1cc([N+](=O)[O-])ccc1O	none (no result: PNC inhibitor, HPGD block)
